Screening data as filed in PubChem BioAssay.
The full list was thinned out, with hits kept by preference.
Tgondii IFNg – blocks Toxoplasma gondii growth in the presence of IFN-gamma; Toxoplasma gondii growth in IFN-gamma-treated host cells; hits give low values; activity change, negative = inhibition, % (no concentration beside the values); actives 3.8% (n = 69,000); AID 1259416; in the data active = activity change below about -70%, passing the limit was not always enough;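 also: host cells are HeLa cells infected with Toxoplasma gondii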
The depositor's hits bear a star; ! = not confirmed by another sample.

SMILES | Tgondii IFNg
CNC(=O)[C@@H]1CC2CN(C(=O)c3cnoc3C)CC2N1C(C)C (stereo partly drawn) | 1
O=C(Nc1ccc(C(F)(F)F)cc1)c1cc2cccnc2n(Cc2ccccc2F)c1=O | 17
CN(C)C(=O)Oc1c(-c2ccccc2)cn(Cc2ccccc2)c(=O)c1-c1ccccc1 | -84*
Cc1ccc(CN2[C@@H]3CC[C@H]2CN(C)C(=O)C3)s1 | -36
CS(=O)(=O)c1ccc(CN2CCCC(C(=O)c3ccccn3)C2)cc1 (stereo not drawn) | -25
NCC(CC(=O)O)c1ccccc1 (stereo not drawn) | -1
CN(C)CCO[C@@H]1C[C@@H]2CN(c3ncc(F)cn3)CCN2C1 | -7
CC(=O)OC[C@]12CCC(C)=C[C@H]1O[C@@H]1[C@H](O)[C@@H](OC(C)=O)[C@@]2(C)[C@@]12CO2 | -81*
CC(C)CNC(=O)c1cc2cccnc2n(Cc2ccc(F)cc2)c1=O | 31
C[C@H]1CCCC(=O)CCC/C=C/c2cc(O)cc(O)c2C(=O)O1 | -4
Cc1cc(CN2CCO[C@@H]3[C@H]2CC[C@H]3OCC(C)C)no1 | -8
CO[C@@H]1C(O)[C@H](O[C@H]2CC[C@@]3(C=O)[C@H](CC[C@@H]4[C@@H]3CC[C@]3(C)[C@@H](C5=CC(=O)OC5)CC[C@]43O)C2)OC(C)[C@@H]1O (stereo partly drawn) | -75*
c1cn(CCc2cnc[nH]2)c(-c2ccc3occc3c2)n1 | -44
CN1C(=O)C2(CCN(Cc3cnn(C)c3)CC2)c2ccccc21 | 78
COc1ccc2c(c1)C1(CCN(C(=O)c3scnc3C)CC1)CC2CC(=O)O (stereo not drawn) | -9
CC1CCN(CC(C)(C)CN2C3CCC2CC(O)(c2ccc(F)cc2)C3)CC1 (stereo not drawn) | 8
Cc1noc(C)c1CN1CC2CC(C1)N(CCO)C2 (stereo not drawn) | -3
CN1C[C@H]2COC[C@H](CC(=O)Nc3cccnc3)[C@H]2C1 | -10
CC(C)N1CC(C(=O)O)CN2CCN(C(=O)Cc3ccccc3)CC2C1 (stereo not drawn) | -6
O=C1NCCN(CC2CC2)C12CCN(Cc1cccnc1)CC2 | -1
COCc1cncc2c1CCN(S(=O)(=O)C1CC1)C2 | 16
COc1ccc(-c2ccccc2N2CCNCC2)c2ccc(C)nc12 | -3
COc1cccc2c1C(=O)c1c(O)c3c(c(O)c1C2=O)C[C@@](O)(C(=O)CO)C[C@@H]3O[C@H]1C[C@H](N2CCO[C@H](OC)C2)[C@H](O)[C@H](C)O1 | -81*
Clc1cccc(CN2CC3CNC(C3)C2)c1 (stereo not drawn) | 41
Cn1cc(N2CC3(CCN(Cc4ccncc4)C3)CC2=O)cn1 (stereo not drawn) | 8
SMILES | Tgondii IFNg
CO[C@H]1[C@H](O)[C@@H](O[C@H]2CC[C@]3(C=O)C4CC[C@]5(C)[C@@H](C6=CC(=O)OC6)CC[C@]5(O)C4CC[C@@H]3C2)O[C@@H](C)[C@@H]1O (stereo partly drawn) | -83*
COCCN(Cc1sccc1C)C(=O)c1c(C)n(C)c2ccc(OC)cc12 | -30
Clc1ccc(COC(Cn2ccnc2)c2ccc(Cl)cc2Cl)c(Cl)c1 (stereo not drawn) | -85*!
Cc1ccnc(CC(C)N(C)Cc2cc(=O)n3c4c(cccc24)CCC3)c1 (stereo not drawn) | 5
Cc1noc(C)c1CN1CCN(C)c2ncccc2C1 | 13
CCOC(=O)c1ccc(NC(=O)c2cc3cccnc3n(Cc3ccccc3)c2=O)cc1 | 13
Cc1nc(CN2CCOCC23CCNCC3)cs1 | 9
CC(C)[C@@]1(NC(=O)[C@@H]2C[C@@H]3c4cccc5[nH]cc(c45)C[C@H]3N(C)C2)O[C@@]2(O)[C@@H]3CCCN3C(=O)[C@H](Cc3ccccc3)N2C1=O | -66
Cn1cc(N2C(=O)CC[C@@H]3[C@@H]2CCN3Cc2ccccn2)cn1 | 14
C1CC2(CCN1)CC(N1CCOCC1)CO2 (stereo not drawn) | 18
CN(C)CCO[C@H]1C[C@@H]2CN(Cc3ccncc3)CCN2C1 | -33
NS(=O)(=O)c1ccc(CCNC(=O)c2cc3cccnc3n(Cc3ccc(F)cc3)c2=O)cc1 | -88*
C=C[C@H]1CN2CC[C@H]1C[C@@H]2[C@@H](OC(=O)OCC)c1ccnc2ccc(OC)cc12 | 3
CCCCCNC(=O)c1cc2cccnc2n(Cc2ccc(F)cc2)c1=O | -40
CCc1nn2c(=O)cc(CN3CCCC4(CNC(=O)O4)C3)nc2s1 (stereo not drawn) | -3
COc1ccc2c(c1)C1(CCN(C(=O)C3(c4ccccc4)CCCC3)CC1)CC2CC(=O)O (stereo not drawn) | -15
Cc1cc(Br)ccc1NC(=O)c1cc2cccnc2n(Cc2ccccc2F)c1=O | 96
CCN(CC)CCOC1CCC2(C)C(=CCC3C4CCC(=O)C4(C)CCC32)C1 (stereo not drawn) | -51
Cc1ccc(Cl)cc1NC(=O)c1cc2cccnc2n(Cc2ccc(F)cc2)c1=O | 98
Cc1ccoc1C(=O)N1CCOC2CNCC[C@@H]21 (stereo partly drawn) | 15
C1C[C@H]2CNC[C@]2(COCC2CCOCC2)C1 | -61
Cc1cc(C)n2ncc(CN3CCCC4(CCNC4)C3)c2n1 (stereo not drawn) | 9
COCc1cncc2c1CCN(C1CCOC1)C2 (stereo not drawn) | -109*
CCCCCCC(=O)O[C@H]1CC[C@H]2[C@@H]3CCC4=CC(=O)CC[C@]4(C)[C@H]3CC[C@]12C | -75*
O=C(NCc1cccs1)c1cc2cccnc2n(Cc2ccc(Cl)cc2)c1=O | 51
SMILES | Tgondii IFNg
O=C(NCc1ccccc1)c1cc2cccnc2n(Cc2ccc(F)cc2)c1=O | -14
Cc1ccc(NC(=O)c2cc3cccnc3n(Cc3ccc(Cl)cc3)c2=O)cc1F | 64
Cc1cc(Br)ccc1NC(=O)c1cc2cccnc2n(Cc2ccccc2)c1=O | 42
COc1cc(C(=O)N[C@H]2c3ccccc3[C@@H]3CNC[C@H]32)ccn1 | -7
C=CC1CN2CCC1CC2[C@@H](OC(=O)c1ccc(OC)cc1)c1ccnc2ccccc12 (stereo partly drawn) | 1
COCc1cncc2c1CCN(CC(C)C)C2 | -2
O=C(O)CN1C2COCC1CC(Oc1cccnc1)C2 (stereo not drawn) | 2
COCCN1C(=O)C2(CCN(Cc3cccn3C)CC2)c2ccccc21 | 1
CN1CCC2(CC1)CN(C(=O)CCc1cc(Cl)no1)CCN2C | 1
CCO[C@@H]1CC[C@@H]2[C@H]1OCCN2Cc1cc(C)on1 | -12
C[C@@H]1O[C@@H](O[C@H]2C[C@@H](O)[C@]3(CO)C4C(CC[C@]3(O)C2)[C@@]2(O)CC[C@H](C3=CC(=O)OC3)[C@@]2(C)C[C@H]4O)[C@H](O)[C@H](O)[C@H]1O (stereo partly drawn) | -78*
C[C@]12CCC(=O)C=C1CC[C@@H]1[C@@H]2CC[C@]2(C)C(=O)CC[C@@H]12 | 47
CC1OC(OC2CC(O)C3(CO)C4C(O)CC5(C)C(C6=CC(=O)OC6)CCC5(O)C4CCC3(O)C2)C(O)C(O)C1O (stereo not drawn) | -81*
C=C1[C@@H](C)[C@H]2[C@H](Cc3ccccc3)NC(=O)[C@]23OC(=O)/C=C/[C@H](O)CCC[C@@H](C)C/C=C/[C@H]3[C@@H]1O | -98*
COCCN1C2CCC1CN(c1ncccn1)C2 | 1
COc1ccc(NC(=O)c2cc3cccnc3n(Cc3ccccc3F)c2=O)cc1 | 222
CCCc1nc(-c2ccccn2)nc(OC(=O)N(C)C)c1Cc1c(F)cccc1Cl | -98*
O=C(c1ccccn1)N1C[C@@H]2OCCN(CC3CCCO3)[C@H]2C1 (stereo partly drawn) | -36
